Assay [1] has as its target Serine/threonine-protein kinase 26 (Homo sapiens) (UniProt Q9P289). The settings on record: at 1 µM.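 Also: mean inhibition of MST4 kinase activity, reported from the GSK PKIS inhibitor-set screening panel.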
The target of assay [2] is Serine/threonine-protein kinase PAK 1 (Homo sapiens) (UniProt Q13153). The note with it: at 0.1 µM.
Assay [3] has the same target. The note with it: at 1 µM.
For assay [4], the target named is Serine/threonine-protein kinase PAK 2 (Homo sapiens) (UniProt Q13177). The settings on record: at 0.1 µM.
Serine/threonine-protein kinase PAK 2 (Homo sapiens), sequence (Q13177 whole entry): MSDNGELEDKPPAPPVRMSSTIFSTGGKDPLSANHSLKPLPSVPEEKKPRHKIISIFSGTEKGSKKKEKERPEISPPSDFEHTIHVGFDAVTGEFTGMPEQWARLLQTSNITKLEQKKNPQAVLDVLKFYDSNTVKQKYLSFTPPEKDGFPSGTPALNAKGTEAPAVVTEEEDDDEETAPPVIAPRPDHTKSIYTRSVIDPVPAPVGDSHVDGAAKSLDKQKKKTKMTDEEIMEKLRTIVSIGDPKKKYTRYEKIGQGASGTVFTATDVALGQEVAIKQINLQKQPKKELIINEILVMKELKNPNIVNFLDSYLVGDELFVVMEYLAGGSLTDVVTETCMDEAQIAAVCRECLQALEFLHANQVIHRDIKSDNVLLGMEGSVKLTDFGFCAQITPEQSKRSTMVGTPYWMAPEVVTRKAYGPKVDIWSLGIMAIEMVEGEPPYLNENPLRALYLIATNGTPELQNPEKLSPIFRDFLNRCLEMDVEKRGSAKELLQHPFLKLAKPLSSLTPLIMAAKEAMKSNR
Assay [5] has the same target. The note with it: at 1 µM.
The target of assay [6] is Serine/threonine-protein kinase PAK 3 (Homo sapiens) (UniProt O75914). The note with it: at 0.1 µM.
Serine/threonine-protein kinase PAK 3 (Homo sapiens), sequence (O75914 whole entry, looked up): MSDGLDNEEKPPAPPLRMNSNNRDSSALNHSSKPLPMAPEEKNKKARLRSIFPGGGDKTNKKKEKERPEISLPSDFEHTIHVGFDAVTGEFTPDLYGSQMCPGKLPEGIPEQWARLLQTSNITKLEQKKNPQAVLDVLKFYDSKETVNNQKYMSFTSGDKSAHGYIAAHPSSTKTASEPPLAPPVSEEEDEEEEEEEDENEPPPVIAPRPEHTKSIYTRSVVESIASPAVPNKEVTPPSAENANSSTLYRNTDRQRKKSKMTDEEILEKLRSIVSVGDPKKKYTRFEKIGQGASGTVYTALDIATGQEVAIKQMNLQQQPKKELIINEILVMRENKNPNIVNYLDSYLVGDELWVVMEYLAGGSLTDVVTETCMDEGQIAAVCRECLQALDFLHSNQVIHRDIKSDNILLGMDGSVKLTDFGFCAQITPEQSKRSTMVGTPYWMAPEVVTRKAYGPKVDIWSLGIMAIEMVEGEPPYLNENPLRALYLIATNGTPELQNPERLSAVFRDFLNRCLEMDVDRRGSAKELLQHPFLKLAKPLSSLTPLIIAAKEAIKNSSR
For assay [7] the target is unchanged. The note with it: at 1 µM.
Assay [8] addresses Serine/threonine-protein kinase PAK 5 (Homo sapiens) (UniProt Q9P286). The note with it: at 0.1 µM.
Assay [9] shares this target. The settings on record: at 1 µM.
In assay [10] the target is Serine/threonine-protein kinase PAK 6 (Homo sapiens) (UniProt Q9NQU5). The settings on record: at 0.1 µM.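 Also: mean PAK6 inhibition reported from the GSK PKIS screen.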
Serine/threonine-protein kinase PAK 6 (Homo sapiens), sequence (Q9NQU5 whole entry, looked up): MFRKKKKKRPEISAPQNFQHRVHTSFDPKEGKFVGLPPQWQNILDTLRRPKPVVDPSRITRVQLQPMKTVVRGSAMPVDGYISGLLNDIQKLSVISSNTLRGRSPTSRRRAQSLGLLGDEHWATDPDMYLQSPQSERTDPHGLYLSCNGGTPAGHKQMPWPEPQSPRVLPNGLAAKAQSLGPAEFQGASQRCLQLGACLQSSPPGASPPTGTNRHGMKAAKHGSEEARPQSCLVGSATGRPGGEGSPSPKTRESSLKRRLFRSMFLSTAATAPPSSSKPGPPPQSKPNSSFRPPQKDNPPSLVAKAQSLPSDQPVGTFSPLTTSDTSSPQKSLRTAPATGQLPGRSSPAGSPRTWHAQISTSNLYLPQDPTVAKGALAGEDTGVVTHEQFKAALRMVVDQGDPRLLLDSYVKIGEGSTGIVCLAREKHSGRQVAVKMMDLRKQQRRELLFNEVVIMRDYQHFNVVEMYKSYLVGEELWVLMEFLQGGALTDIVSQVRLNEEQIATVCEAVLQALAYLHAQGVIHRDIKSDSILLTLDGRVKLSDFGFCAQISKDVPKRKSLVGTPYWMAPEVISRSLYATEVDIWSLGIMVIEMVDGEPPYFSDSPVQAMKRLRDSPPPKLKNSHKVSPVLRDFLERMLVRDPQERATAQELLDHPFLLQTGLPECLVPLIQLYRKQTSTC

For 17 molecules, inhibition results are on record in ChEMBL document CHEMBL1961873, “Compounds: GSK PKIS; Assays: Nanosyn kinase panel” (2012).

Serine/threonine-protein kinase PAK 1 (Homo sapiens), sequence (Q13153 whole entry): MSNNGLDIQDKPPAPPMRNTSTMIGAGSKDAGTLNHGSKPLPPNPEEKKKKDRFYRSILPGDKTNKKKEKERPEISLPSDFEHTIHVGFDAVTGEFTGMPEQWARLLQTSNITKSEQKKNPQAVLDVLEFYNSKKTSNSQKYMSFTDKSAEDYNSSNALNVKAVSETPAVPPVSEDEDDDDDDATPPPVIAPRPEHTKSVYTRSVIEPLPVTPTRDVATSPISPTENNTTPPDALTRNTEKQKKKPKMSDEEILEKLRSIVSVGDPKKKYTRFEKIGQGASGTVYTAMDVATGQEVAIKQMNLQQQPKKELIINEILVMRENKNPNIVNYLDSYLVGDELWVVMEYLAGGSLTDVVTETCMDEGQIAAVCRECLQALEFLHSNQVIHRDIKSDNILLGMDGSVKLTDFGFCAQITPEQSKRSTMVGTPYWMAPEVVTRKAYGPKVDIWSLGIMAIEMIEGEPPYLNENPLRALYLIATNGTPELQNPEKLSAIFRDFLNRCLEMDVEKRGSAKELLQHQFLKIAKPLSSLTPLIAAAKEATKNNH
Serine/threonine-protein kinase PAK 5 (Homo sapiens), sequence (Q9P286 whole entry, looked up): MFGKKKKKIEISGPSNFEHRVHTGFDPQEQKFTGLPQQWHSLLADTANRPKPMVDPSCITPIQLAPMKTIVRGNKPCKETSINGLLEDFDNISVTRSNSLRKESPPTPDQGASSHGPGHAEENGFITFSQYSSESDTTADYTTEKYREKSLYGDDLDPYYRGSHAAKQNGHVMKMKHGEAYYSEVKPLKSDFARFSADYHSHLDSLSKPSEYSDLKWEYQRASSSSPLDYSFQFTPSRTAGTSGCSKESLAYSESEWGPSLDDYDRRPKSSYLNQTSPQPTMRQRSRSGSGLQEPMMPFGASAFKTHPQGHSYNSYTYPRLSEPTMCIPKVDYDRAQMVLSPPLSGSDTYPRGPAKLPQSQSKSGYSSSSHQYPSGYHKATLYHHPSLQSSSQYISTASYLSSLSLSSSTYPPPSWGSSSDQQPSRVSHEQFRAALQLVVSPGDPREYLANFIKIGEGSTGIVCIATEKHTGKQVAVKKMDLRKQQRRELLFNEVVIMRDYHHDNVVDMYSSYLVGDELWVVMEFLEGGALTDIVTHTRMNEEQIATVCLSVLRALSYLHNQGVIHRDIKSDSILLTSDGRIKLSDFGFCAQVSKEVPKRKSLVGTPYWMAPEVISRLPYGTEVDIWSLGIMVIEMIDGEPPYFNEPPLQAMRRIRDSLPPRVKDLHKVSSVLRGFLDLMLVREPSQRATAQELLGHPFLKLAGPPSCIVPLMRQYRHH
Serine/threonine-protein kinase 26 (Homo sapiens), sequence (Q9P289 2-416 limits assumed): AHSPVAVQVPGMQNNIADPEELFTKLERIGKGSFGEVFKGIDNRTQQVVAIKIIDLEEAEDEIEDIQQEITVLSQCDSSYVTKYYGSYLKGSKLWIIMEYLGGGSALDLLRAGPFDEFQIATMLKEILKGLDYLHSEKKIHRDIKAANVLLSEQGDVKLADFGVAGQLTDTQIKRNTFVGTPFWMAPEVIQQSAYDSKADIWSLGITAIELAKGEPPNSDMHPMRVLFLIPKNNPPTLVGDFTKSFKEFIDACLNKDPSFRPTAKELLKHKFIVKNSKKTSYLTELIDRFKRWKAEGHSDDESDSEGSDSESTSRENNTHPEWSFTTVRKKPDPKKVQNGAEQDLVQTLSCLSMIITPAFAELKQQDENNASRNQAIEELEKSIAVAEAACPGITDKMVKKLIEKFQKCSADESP

For `Cc1ccc(NC(=O)CC2CC2)cc1-c1ccc(C(=O)NCC2CC2)cc1`, the inhibition in assay [1] amounted to 0.9%; in assay [2], 5.24%; in assay [3] it was 4.74%; in assay [4], 1.76%; in assay [5] it was 1.56%; in assay [6], 3.33%. For the same molecule, the inhibition in assay [7] turned out to be 4.25%; in [8], 6.64%; in [9], 5.74%.

On to `c1ccc(Nc2ncc(-c3ccccc3)o2)cc1`, for which the inhibition in assay [1] was 0.04%; in assay [2] it was 6.49%; in assay [3], 10.6%; in assay [4], 0.76%; in assay [5] it was 2.87%; in assay [6], 5.16%. Also, the inhibition was found to be 4.34% in assay [7], 2.74% in [8] and 2.9% in assay [9].

On to `Cc1ccc(O)cc1Nc1ccnc2ccc(S(C)(=O)=O)cc12`, for which the inhibition in assay [1] is -0.56%; in [2], 9.27%; in assay [3] it was 13.3%; in [4], 2.82%; in assay [5], 2.56%; in assay [6] it was 5.79%. Also, the inhibition is 6.05% in assay [7], 1.8% in assay [8], 8.34% in assay [9] and -3.21% in assay [10].

Regarding `CCS(=O)(=O)c1ccc(OC)c(Nc2nccc(N(C)c3ccc4c(C)n[nH]c4c3)n2)c1`, the inhibition amounted to 0.16% in assay [1]; 3.86% in assay [2]; 6.28% in assay [3]; 1.58% in [4]; 1.86% in assay [5]; 5.97% in assay [6]. For the same molecule, the inhibition was 5.09% in [7], 1.92% in [8] and 0.85% in assay [9].

For the molecule `CN1CCN(C(=O)c2ccc(NC(=O)Nc3ccc(N(C)c4ccnc(Nc5ccc(CS(C)(=O)=O)cc5)n4)cc3)cc2)CC1`, the inhibition is 12.8% in [1]; -0.46% in assay [2]; 6.1% in assay [3]; 0.16% in assay [4]; 1.51% in assay [5]; 1.85% in assay [6]. Further, the inhibition in [7] is 5.09%; in assay [8], 3.35%; in assay [9], 17.6%.

On to `NS(=O)(=O)c1ccc(N/N=C2\C(=O)Nc3ccc(Cl)cc32)cc1`, for which the inhibition turned out to be 13.4% in assay [1]; 3.14% in assay [2]; 5.51% in [3]; 0.72% in assay [4]; 1.37% in assay [5]; 3.71% in assay [6]. Also, the inhibition in assay [7] was 5.15%; in assay [8] it was 4.18%; in [9], 3.28%; in assay [10], -3.69%.

In the case of `COc1ccc(-c2nn3ncccc3c2-c2ccnc(Nc3cccc(C(F)(F)F)c3)n2)cc1`, the inhibition in assay [1] is -0.52%; in assay [2], 6.36%; in assay [3], 5.19%; in assay [4] it was 0.91%; in assay [5], -0.8%; in assay [6], 3.37%. Moreover, the inhibition in assay [7] is 3.1%; in assay [8] it was 1.8%; in assay [9], 1.57%; in assay [10] it was -2.15%.

Take `CCn1c(-c2nonc2N)nc2c(C#CC(C)(C)O)nc(OCCNC)cc21`: the inhibition was -1.03% in [1]; 8.56% in [2]; 5.49% in [3]; 1.23% in assay [4]; 2.27% in [5]; 3.16% in [6]. In addition, the inhibition in assay [7] worked out at 5.05%; in assay [8], 3.8%; in assay [9], 12.5%.

Turning to `Nc1nccc(C#Cc2cncnc2Nc2ccc(OCc3cccc(F)c3)c(Cl)c2)n1`, the inhibition in assay [1] was -8.32%; in [2], 6.18%; in assay [3], 3.97%; in assay [4], 1.6%; in assay [5], 2.31%; in assay [6], 0.29%. Also, the inhibition in [7] was 3.37%; in assay [8], 3.29%; in assay [9], -3.56%; in [10] it was 5.51%.

For the molecule `COc1cccc(-n2ncc3c(N/N=C/c4ccc(C)cc4)ncnc32)c1`, the inhibition in [1] was -3.2%; in assay [2] it was 10%; in assay [3], 9.32%; in [4], 1.75%; in assay [5], 1.47%; in [6] it was 6.06%. The inhibition in assay [7] is 6.42%; in [8] it was 6.1%; in [9], 10.7%.

As for `CCS(=O)(=O)c1ccc(OC)c(Nc2ncc(-c3cccc(OC)c3)o2)c1`, the inhibition in assay [1] is -4.12%; in assay [2] it was 2.01%; in assay [3] it was 5.71%; in assay [4], 2.79%; in assay [5], 1.98%; in assay [6] it was 3.24%. In addition, the inhibition in [7] is 2.36%; in assay [8], 6.72%; in assay [9], -1.57%; in assay [10] it was -4.37%.

With `COc1cccc(-n2nc(C)c3c(N/N=C(\C)c4ccncc4)ncnc32)c1`, the inhibition in assay [1] is 1.92%; in assay [2], -1.07%; in assay [3] it was 5.57%; in [4], -1.35%; in assay [5], -0.3%; in assay [6] it was 0.46%. The inhibition in assay [7] was 2.49%; in assay [8], -0.74%; in assay [9], -1.22%.

Turning to `COc1cc2ncnc(Nc3ccc4c(cnn4Cc4ccccc4)c3)c2cc1OC`, the inhibition in [1] was -2.02%; in assay [2] it was 4.26%; in assay [3], 6.92%; in [4], 1.54%; in assay [5], 2.6%; in assay [6] it was 2.02%. In addition, the inhibition came out at 3.19% in [7], 1.77% in assay [8] and 2.16% in assay [9].

`COC(=O)c1ccc2c(c1)C(=Cc1cc(Br)c(O)c(Br)c1)C(=O)N2`: the inhibition stood at 15.1% in assay [1]; 8.19% in assay [2]; 10.1% in assay [3]; 1.7% in assay [4]; 1.99% in assay [5]; 4.21% in assay [6]. Further, the inhibition in assay [7] came to 5.43%; in assay [8] it was 7.06%; in assay [9], 10.8%.

Turning to `Cc1ccc2c(-c3ccnc(Nc4cccc(C(F)(F)F)c4)n3)c(-c3ccccc3)nn2n1`, the inhibition was found to be 13.3% in assay [1]; 9.96% in assay [2]; 8.06% in assay [3]; 1.38% in [4]; 1.7% in [5]; 5.11% in assay [6]. Moreover, the values for the inhibition in assay [7], in assay [8] and in [9] were 5.68%, -4.38% and -7%, respectively.

Consider `COC(=O)Nc1nc2cc(Oc3ccc(NC(=O)Nc4cccc(Br)c4)cc3)ccc2[nH]1`, for which the inhibition was 9.97% in assay [1]; -0.8% in [2]; 6.23% in assay [3]; 0.73% in assay [4]; 0.39% in assay [5]; 2.85% in [6]. Also, the inhibition in assay [7] was 2.59%; in assay [8] it was -1.29%; in assay [9], -0.7%; in assay [10], -5.52%.

Regarding `CC(C)c1ccc2c(c1)NC(=O)/C2=N/Nc1ccc(S(N)(=O)=O)cc1`, the inhibition in assay [1] was 0.01%; in assay [2], -1.3%; in assay [3], 3.93%; in assay [4] it was -1.91%; in assay [5] it was -1.73%; in assay [6], -1.11%. Further, the inhibition in assay [7] is 0.37%; in assay [8], -6.19%; in assay [9], -0.94%; in [10], -8.22%.

For orientation: inhibition means the change of the read-out against control, counted positive when it falls.
